# Results as given in PubChem BioAssay.
# Active and inactive are the calls of the source.
# Columns and labels:
# [1] = optical density shifts of acrAB sulA E. coli – strain DRC41, OD650, 48 h, E. coli filamentation inducer project, primary screen (AID 1152); settings: higher = more signal, called active from +8 up or from −8 down;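 note: E. coli MC1000 strain DRC41 lacking acrAB efflux pump and sulA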
# [2] = probe aLefty1 binding on compound microarray – biochemical, small-molecule microarray, 635/667 nm fluorescence, primary screen (AID 1153); settings: higher = more signal;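 note: score merges spot fluorescence with signal-to-noise ratio from the scanned slide images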
# [3] = plasmodial surface anion channel blockers, osmotic lysis – cell-based, P. falciparum Indochina, OD700, 1 h, primary screen (AID 1154); settings: P. falciparum Indochina infected RBC osmotic lysis, higher = more signal, called active from +8 up or from −8 down
# [4] = plasmodial surface anion channel blockers, osmotic lysis – cell-based, P. falciparum Indochina, OD700, 2 h, primary screen (AID 1155);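 note: lysis reports solute entry through the parasite surface anion channel PSAC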; settings: P. falciparum Indochina infected erythrocytes, higher = more signal, called active from +8 up or from −8 down
# [5] = changes in parasitized red cell lysis, either direction – P. falciparum Indochina, OD700, 3 h, PSAC antagonist project, primary screen (AID 1156); settings: P. falciparum-infected erythrocytes, osmotic lysis, higher = more signal, called active from +8 up or from −8 down
# [6] = plasmodial surface anion channel blockers, osmotic lysis – cell-based, P. falciparum Indochina, OD700, 18 h, primary screen (AID 1157); settings: P. falciparum Indochina infected erythrocytes, osmotic lysis OD700, 18 h; higher = more signal, called active from +8 up or from −8 down
# [7] = S6 kinase pathway phospho-S6 level changes – cell-based, A549, cytoblot, luminescence, serum-stimulated, primary screen (AID 1158); settings: 5 h, higher = more signal;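 note: serum-stimulated A549 lung adenocarcinoma cells; signal is phosphorylated S6 detected by cytoblot immunostaining with HRP secondary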
# [8] = molecular target: NADPH oxidase 2 (Homo sapiens) (UniProt P04839); assay: compounds shifting NOX2 Amplex Red fluorescence – cell-based, HEK293-NOX2, PMA-stimulated, NOX inhibitor project, primary screen (AID 1159); settings: 45 min, higher = more signal, called active from +8 up or from −8 down; note: test concentration not given here
# Sequence of NADPH oxidase 2 (Homo sapiens) (P04839 whole entry, looked up): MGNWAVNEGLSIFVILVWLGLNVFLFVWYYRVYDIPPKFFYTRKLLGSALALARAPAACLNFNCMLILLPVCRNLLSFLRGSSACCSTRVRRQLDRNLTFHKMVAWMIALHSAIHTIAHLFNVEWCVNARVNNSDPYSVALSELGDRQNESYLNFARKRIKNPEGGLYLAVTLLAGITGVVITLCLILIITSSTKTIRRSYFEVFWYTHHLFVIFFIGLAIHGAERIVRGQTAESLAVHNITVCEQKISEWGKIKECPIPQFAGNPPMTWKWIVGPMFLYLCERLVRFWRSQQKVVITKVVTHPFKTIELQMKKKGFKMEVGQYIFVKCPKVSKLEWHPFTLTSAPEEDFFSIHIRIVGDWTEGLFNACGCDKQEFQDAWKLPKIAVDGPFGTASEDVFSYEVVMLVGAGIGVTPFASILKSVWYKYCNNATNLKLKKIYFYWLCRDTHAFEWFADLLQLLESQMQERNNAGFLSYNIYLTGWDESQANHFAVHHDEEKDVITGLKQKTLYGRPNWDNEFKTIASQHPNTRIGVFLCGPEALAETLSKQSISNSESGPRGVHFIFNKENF
# [9] = molecular target: NADPH oxidase 4 (Homo sapiens) (UniProt Q9NPH5); assay: compounds shifting NOX4 Amplex Red fluorescence – cell-based, HEK293-NOX4, tetracycline-induced, NOX inhibitor project, primary screen (AID 1160); settings: HEK293-NOX4, Amplex Red H2O2 fluorescence, 45 min; higher = more signal, called active from +8 up or from −8 down
# Sequence of NADPH oxidase 4 (Homo sapiens) (Q9NPH5 whole entry, looked up): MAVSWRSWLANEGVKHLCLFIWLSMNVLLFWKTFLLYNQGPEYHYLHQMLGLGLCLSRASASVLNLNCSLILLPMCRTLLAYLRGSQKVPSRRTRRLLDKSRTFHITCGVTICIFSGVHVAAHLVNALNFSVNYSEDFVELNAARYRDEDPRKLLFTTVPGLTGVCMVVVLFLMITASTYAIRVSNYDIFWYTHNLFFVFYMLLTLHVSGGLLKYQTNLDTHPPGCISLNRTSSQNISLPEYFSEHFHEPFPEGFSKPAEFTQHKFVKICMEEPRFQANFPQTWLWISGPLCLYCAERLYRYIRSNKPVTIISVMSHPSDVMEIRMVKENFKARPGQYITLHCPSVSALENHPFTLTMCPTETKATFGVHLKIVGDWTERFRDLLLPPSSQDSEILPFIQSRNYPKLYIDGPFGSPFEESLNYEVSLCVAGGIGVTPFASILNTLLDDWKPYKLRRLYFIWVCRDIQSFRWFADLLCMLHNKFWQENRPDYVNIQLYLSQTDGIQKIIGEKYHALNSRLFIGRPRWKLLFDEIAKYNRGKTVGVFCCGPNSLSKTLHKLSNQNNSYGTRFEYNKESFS
# [10] = molecular target: NADPH oxidase 5 (Homo sapiens) (UniProt Q96PH1); assay: compounds shifting NOX5 Amplex Red fluorescence – cell-based, HEK293-NOX5, NOX inhibitor project, primary screen (AID 1161); settings: HEK293-NOX5, ionomycin, 45 min, higher = more signal
# Sequence of NADPH oxidase 5 (Homo sapiens) (Q96PH1 whole entry, looked up): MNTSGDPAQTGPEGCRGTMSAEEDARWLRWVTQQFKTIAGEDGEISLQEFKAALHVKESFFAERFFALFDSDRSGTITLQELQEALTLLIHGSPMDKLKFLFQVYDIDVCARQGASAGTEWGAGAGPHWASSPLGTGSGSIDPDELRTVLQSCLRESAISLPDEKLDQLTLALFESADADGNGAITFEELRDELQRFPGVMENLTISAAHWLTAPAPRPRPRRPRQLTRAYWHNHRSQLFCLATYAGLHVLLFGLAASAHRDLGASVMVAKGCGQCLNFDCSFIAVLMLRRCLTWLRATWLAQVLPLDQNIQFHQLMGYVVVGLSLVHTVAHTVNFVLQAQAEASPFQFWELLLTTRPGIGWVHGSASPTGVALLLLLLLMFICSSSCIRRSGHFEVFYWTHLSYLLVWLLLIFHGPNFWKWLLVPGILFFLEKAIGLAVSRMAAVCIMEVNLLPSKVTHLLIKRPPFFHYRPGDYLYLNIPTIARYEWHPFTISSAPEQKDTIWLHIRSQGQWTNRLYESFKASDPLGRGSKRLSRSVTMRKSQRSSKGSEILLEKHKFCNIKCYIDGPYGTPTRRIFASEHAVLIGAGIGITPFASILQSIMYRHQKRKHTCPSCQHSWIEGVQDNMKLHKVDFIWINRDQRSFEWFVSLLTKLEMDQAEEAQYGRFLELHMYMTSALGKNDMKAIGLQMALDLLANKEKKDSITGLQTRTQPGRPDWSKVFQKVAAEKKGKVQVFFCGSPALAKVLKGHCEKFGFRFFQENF
# [11] = compound effects on lung adenocarcinoma cell viability – A549, calcein-AM fluorescence, 48 h, basal, profiling panel (AID 1162); settings: higher = more signal; note: test concentration not given here
# [12] = compound effects on differentiated 3T3-L1 adipocyte viability – cell-based, 3T3-L1 adipocytes, calcein-AM fluorescence, 48 h, basal, profiling panel (AID 1163); settings: 3T3-L1 adipocytes viability, higher = more signal; note: test concentration not given here
# [13] = compound effects on hepatocellular carcinoma cell viability – HepG2, calcein-AM fluorescence, 48 h, basal, profiling panel (AID 1164); settings: higher = more signal; note: test concentration not given here
# [14] = compound effects on multiple myeloma cell viability – MM1S, calcein-AM fluorescence, 48 h, basal, profiling panel (AID 1165); settings: higher = more signal;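 note: viability of MM1S multiple myeloma cells under basal unstimulated conditions; test concentration not given here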
# [15] = calcein-AM signal in unstimulated myeloma cells – cell-based, calcein-AM fluorescence, 48 h, PK04 Diversity Set, profiling panel (AID 1166); settings: RPMI8226 myeloma viability, higher = more signal;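 note: cells grown under basal conditions without added stimulus; test concentration not given here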
# [16] = JC-1 mitochondrial signal, unstimulated HepG2 cells – cell-based, JC-1 fluorescence, 24 h, 100 nL compound, profiling panel (AID 1167); settings: HepG2 mitochondrial potential, higher = more signal; note: test concentration not given here
# [17] = JC-1 mitochondrial signal, unstimulated adipocytes – cell-based, JC-1 fluorescence, 3T3-L1 adipocytes, 24 h, 100 nL compound, profiling panel (AID 1168); settings: JC-1 mitochondrial fluorescence, higher = more signal, called active from +8 up or from −8 down; note: test concentration not given here
# [18] = JC-1 mitochondrial signal, unstimulated myeloma cells – cell-based, JC-1 fluorescence, RPMI8226, 24 h, 100 nL compound, profiling panel (AID 1169); settings: JC-1 mitochondrial potential fluorescence, higher = more signal; note: test concentration not given here
# [19] = JC-1 mitochondrial signal, unstimulated MM1S myeloma – cell-based, JC-1 fluorescence, 24 h, 100 nL compound, profiling panel (AID 1170); settings: MM1S mitochondrial potential, higher = more signal; note: test concentration not given here
# [20] = resazurin metabolic signal in A549 cells – cell-based, resazurin fluorescence, 24 h, PK04 Diversity Set, profiling panel (AID 1171); settings: A549 viability, higher = more signal, called active from +8 up or from −8 down; note: test concentration not given here
SMILES,z-score [1],composite z-score [2],z-score [3],z-score [4],z-score [5],z-score [6],z-score [7],z-score [8],z-score [9],z-score [10],z-score [11],z-score [12],z-score [13],z-score [14],z-score [15],z-score [16],z-score [17],z-score [18],z-score [19],z-score [20]
CO[C@H]1O[C@H](CO)[C@@H](OC(=O)Nc2ccccc2-c2ccccc2)[C@H](OC(=O)Nc2ccccc2-c2ccccc2)[C@H]1OC(=O)Nc1ccccc1-c1ccccc1,0.236 (inactive),0.427,3.93 (inactive),1.27 (inactive),-0.623 (inactive),1.16 (inactive),0.311,1.26 (inactive),-0.874 (inactive),-0.439,-1.46,1.22,-1.31,-1.4,-1.44,-0.0136,0.908 (inactive),-0.87,0.116,-2.56 (inactive)
C=CC[C@@]1(C(N)=O)N=C(c2ccc(OCCCO)cc2)O[C@@H]1c1ccccc1N=[N+]=[N-],1.3 (inactive),0.355,32.8 (active),32.6 (active),4.04 (inactive),3.37 (inactive),0.305,0.039 (inactive),-0.164 (inactive),-1.76,1.38,1.01,0.314,-0.35,-0.0394,-0.00877,0.875 (inactive),-0.327,0.759,1.02 (inactive)
C=CCOC(=O)[C@H]1[C@@H]2C(=O)O[C@@H](c3ccccc3)[C@@H](c3ccccc3)N2[C@@H](c2ccc(OCCOC(=O)[C@H]3C[C@H]4C(=O)N[C@@H](CCCC[N+](C)(C)C)C(=O)N4[C@H]3c3ccc(O)cc3)cc2)[C@]12C(=O)Nc1ccccc12,0.0787 (inactive),0.206,-2.12 (inactive),-1.12 (inactive),0.857 (inactive),-1.95 (inactive),-0.327,2.39 (inactive),0.928 (inactive),0.96,1.6,0.6,0.549,0.419,0.337,-1.12,1.31 (inactive),-0.456,-0.0465,0.896 (inactive)
C=C(/C(=C/C[C@@H](OC(C)=O)c1ccc(CO)o1)c1cnc2ccccc2c1)C(C)C,0.727 (inactive),-0.147,4.83 (inactive),1.28 (inactive),1.74 (inactive),0.332 (inactive),1.04,0.334 (inactive),-1.99 (inactive),-0.957,-0.0718,1.36,-1.07,-0.644,-0.596,-1.33,-0.561 (inactive),-0.292,0.335,-1.45 (inactive)
O=C1NC(=O)C2C1C=CC(C(O)c1cccs1)N2Nc1ccccn1 (stereo not given),0.218 (inactive),-0.0035,0.624 (inactive),0.253 (inactive),-0.285 (inactive),0.853 (inactive),-0.726,0.659 (inactive),-1.32 (inactive),-0.795,1.74,-0.508,0.714,0.119,1.13,0.674,0.112 (inactive),0.268,0.0729,-1.06 (inactive)
COc1ccc(CCNC(=O)[C@@]2(C)c3ccccc3C(=O)N(Cc3ccccc3)[C@H]2c2ccc(CO)cc2)cc1,1.09 (inactive),0.187,6.03 (inactive),0.219 (inactive),0.474 (inactive),-0.73 (inactive),2.24,-3.58 (inactive),-3.9 (inactive),-4.78,-0.973,0.456,-0.833,-0.886,-2.55,1.05,-0.965 (inactive),-0.0556,-0.986,2.17 (inactive)
O=C1OCCC/C=C\[C@H]2OC34C=CCN(CCN5CCOCC5)C(=O)[C@H]3N(CCO)C(=O)[C@@H]4C12 (stereo not given in full),0.216 (inactive),-0.231,0.588 (inactive),0.921 (inactive),0.723 (inactive),0.382 (inactive),-0.364,0.61 (inactive),-0.342 (inactive),0.494,-1.18,1.72,-0.615,1.31,-0.832,-0.41,-1.21 (inactive),-0.802,0.533,-1.99 (inactive)
